Screening results as filed in PubChem BioAssay.
IDE exosite inh – exo-site inhibitors of human IDE, primary screen, biochemical, fluorescence anisotropy, probe displacement. purified IDE, FL-6b probe fluorescence polarization; hits give low values. z-score at 20 µM. 6.3% of 17,000 active. AID 1259349, 2017;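 active = z-score of -3 or lower, meaning strong loss of probe binding signal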;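 also: His-tagged human IDE residues 42-1019 made in E. coli with 30 nM FL-6b probe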
Target sequence (P14735 42-1019 limits assumed): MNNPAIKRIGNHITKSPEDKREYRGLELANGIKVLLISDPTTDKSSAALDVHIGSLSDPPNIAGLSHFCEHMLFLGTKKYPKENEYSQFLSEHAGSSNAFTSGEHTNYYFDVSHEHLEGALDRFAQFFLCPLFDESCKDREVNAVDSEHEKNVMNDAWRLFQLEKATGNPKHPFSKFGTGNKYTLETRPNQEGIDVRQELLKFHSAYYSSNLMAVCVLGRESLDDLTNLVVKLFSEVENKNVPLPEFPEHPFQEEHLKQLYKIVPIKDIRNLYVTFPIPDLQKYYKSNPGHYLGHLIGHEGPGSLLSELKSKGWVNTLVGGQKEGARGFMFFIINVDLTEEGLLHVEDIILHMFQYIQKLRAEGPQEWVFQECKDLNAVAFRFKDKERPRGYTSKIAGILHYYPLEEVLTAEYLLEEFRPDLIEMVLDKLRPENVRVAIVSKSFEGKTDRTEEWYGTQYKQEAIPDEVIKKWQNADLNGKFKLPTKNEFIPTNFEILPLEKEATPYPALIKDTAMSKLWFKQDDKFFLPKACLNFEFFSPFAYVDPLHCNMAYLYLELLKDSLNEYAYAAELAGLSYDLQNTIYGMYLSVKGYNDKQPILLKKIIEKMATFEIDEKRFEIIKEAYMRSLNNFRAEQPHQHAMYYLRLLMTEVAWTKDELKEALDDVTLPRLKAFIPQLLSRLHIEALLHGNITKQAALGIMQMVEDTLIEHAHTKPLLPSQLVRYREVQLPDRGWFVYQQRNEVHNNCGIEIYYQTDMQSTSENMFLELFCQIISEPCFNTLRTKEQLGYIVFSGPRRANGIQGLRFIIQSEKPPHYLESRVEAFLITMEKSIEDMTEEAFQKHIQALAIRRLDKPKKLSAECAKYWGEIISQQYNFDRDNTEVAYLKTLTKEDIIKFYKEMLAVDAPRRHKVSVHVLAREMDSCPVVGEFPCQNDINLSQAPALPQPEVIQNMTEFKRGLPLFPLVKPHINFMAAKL
* marks the source's active call; other numbers are inactive results; ! = not confirmed by another sample. The sample as a whole holds a higher share of hits than the screen did.

SMILES	IDE exosite inh
C/C=C/c1ccc([C@@H]2[C@H]3CN(C(=O)Cc4cccnc4)CC(=O)N3[C@H]2CO)cc1	0.073
Cn1cnc(CCNC(=O)[C@@H]2[C@@H](CO)[C@@H]3Cn4c(cccc4=O)[C@@H]3N2C(=O)Nc2ccccc2)c1	0.48
N#C[C@H]1N[C@H](CO)[C@H]1c1ccc(C#Cc2ccccc2F)cc1	-0.075
COc1ccccc1NC(=O)N1C[C@@H](C)[C@H](OC)CN(C)C(=O)c2ccc(NC(=O)c3cc(C)on3)cc2OC[C@H]1C	0.019
COc1ccc2c3c([nH]c2c1)[C@H](CO)N(Cc1ccncc1)CC31CN(Cc2ccc(-c3ccccn3)cc2)C1	-2
CN(C)C(=O)c1ccc(-c2ccc(C3[C@@H]4CNC[C@H]3N4)cc2)cc1 (stereo partly drawn)	1.8
Cc1cccc(-c2ccc([C@H]3[C@@H](CO)N4C(=O)CN(C(=O)c5cccnc5)C[C@H]34)cc2)c1	-15*
COc1cccc(CN2C[C@@H]3N[C@H](C2)C3c2ccc(-c3ccccc3OC)cc2)c1 (stereo partly drawn)	-8.6*!
OC[C@H]1[C@@H](c2ccc(-c3ccc(F)cc3)cc2)[C@H]2CN(CCC(F)(F)F)CCCCN21	1.7
COc1ccc(NC(=O)N(C)C[C@H]2OCc3ccccc3-c3ccccc3C(=O)N([C@@H](C)CO)C[C@@H]2C)c(OC)c1	-0.71
COCC(=O)NC[C@@H]1[C@H](c2ccccc2)[C@H](CO)N1C(C)=O	4.4
COc1ccccc1C#Cc1ccc([C@H]2[C@H](CO)N3CCCCN(CCC(F)(F)F)C[C@@H]23)cc1	-6.1*
COCC#Cc1ccc([C@H]2[C@@H](CO)N3C(=O)CN(C(=O)Nc4cc(F)ccc4F)C[C@H]23)cc1	0.33
Cc1ccccc1-c1ccc([C@H]2[C@H](CO)N3CCCCN(C(=O)c4cccnc4)C[C@@H]23)cc1	-3.9*
CCCC#Cc1ccc([C@H]2[C@H]3CN(S(=O)(=O)CC)CCCCN3[C@H]2CO)cc1	2.3
CS(=O)(=O)N1CC(=O)N2[C@@H](CO)[C@@H](c3ccc(Br)cc3)[C@@H]2C1	-1.1
O=C([C@@H]1[C@@H](CO)[C@@H]2Cn3c(ccc(-c4ccc(F)cc4)c3=O)[C@@H]2N1Cc1cocn1)N1CCCCC1	0.84
O=C(C[C@@H]1CC[C@H](NC(=O)c2ccc(F)cc2)[C@H](CO)O1)NCCc1ccccc1	3.6
O=C1CNC[C@@H]2[C@H](c3ccc(C4=CCCCC4)cc3)[C@H](CO)N12	1.9
CCCNC(=O)N1CC(=O)N2[C@H](CO)[C@H](c3ccc(C#Cc4ccccc4)cc3)[C@H]2C1	-1.1
N#C[C@@H]1[C@H](c2ccccc2C2=CCCC2)[C@@H](CO)N1C(=O)C1CCOCC1	-0.31
N#C[C@@H]1[C@H](c2ccccc2-c2ccccc2F)[C@H](CO)N1C(=O)Cc1ccccc1	-1.6
Cc1cccc(-c2ccc([C@H]3[C@@H](CO)N4CCCCN(Cc5cccnc5)C[C@H]34)cc2)c1	-6.8*
OC[C@@H]1[C@@H](c2ccc(C#CC3CCCC3)cc2)[C@H]2CN(CCC(F)(F)F)CCCCN12	1.7
C/C=C/c1ccc([C@H]2[C@@H](CNC(C)=O)N(Cc3ccccn3)[C@H]2CO)cc1	0.21
SMILES	IDE exosite inh
COCC(=O)N1[C@@H]2CN(C)c3ccccc3[C@@H]2[C@@H]1CO	1.9
COc1ccc2c3c([nH]c2c1)[C@H](CO)N(Cc1nccs1)CC31CCN(C(=O)C2CCCCC2)CC1	-0.97
O=C(CC1CC1)N1CC(=O)N2[C@H](CO)[C@@H](c3ccc(C#Cc4ccc(F)cc4)cc3)[C@@H]2C1	3.3
CCS(=O)(=O)Nc1ccc2c(c1)C(=O)N(C)[C@@H]1CC[C@H](CC(=O)N3CCN(C)CC3)O[C@@H]1CO2	0.8
O=C(Nc1ccccc1F)N1CC(=O)N2[C@H](CO)[C@@H](c3ccc(-c4ccccc4)cc3)[C@@H]2C1	-6*
CN(C)C(=O)c1cccc(-c2ccc([C@H]3[C@@H](CO)N(C(=O)C4CC4)[C@H]3C#N)cc2)c1	1.5
CC(C)C(=O)Nc1ccc2c(c1)C(=O)N(C)[C@@H]1CC[C@@H](CC(=O)NCCc3ccccc3)O[C@@H]1CO2	-0.65
CCC(=O)N1CC(=O)N2[C@H](C1)[C@H](c1ccc(C#CC3CCCC3)cc1)[C@@H]2CO	0.68
C/C=C/c1ccc([C@@H]2[C@@H](CO)N(C(C)=O)[C@@H]2CN(C)S(C)(=O)=O)cc1	3
CCS(=O)(=O)N1CCCCN2[C@H](CO)[C@H](c3ccc(C#Cc4ccccc4OC)cc3)[C@@H]2C1	-8.2*
CCS(=O)(=O)N1CCCCN2[C@H](CO)[C@H](c3ccc(C#Cc4ccccc4OC)cc3)[C@H]2C1	-9.2*
CCC(=O)N1[C@H](CO)[C@@H](c2ccc(/C=C/c3ccccc3)cc2)C12CN(S(C)(=O)=O)C2	-7.4*
CCCC#Cc1ccc([C@@H]2[C@H](CO)N3CCCCN(Cc4ccncc4)C[C@@H]23)cc1	2.8
O=C(CC1CC1)N1CC2(C1)[C@@H](c1ccccc1)[C@H](CO)N2C(=O)c1ccccn1	-0.56
O=C(C1CCOCC1)N1CC(=O)N2[C@@H](CO)[C@H](c3ccc(C#CC4CC4)cc3)[C@@H]2C1	2
COCC(=O)Nc1ccc2c(c1)C(=O)N(C)[C@H]1CC[C@@H](CC(=O)NCCCN(C)C)O[C@H]1CO2	-1.2
CCCC#Cc1ccc([C@@H]2[C@H]3CN(Cc4cncnc4)CCCCN3[C@H]2CO)cc1	2.9
O=C(c1ccncc1)N1CCCCN2[C@@H](CO)[C@@H](c3ccc(-c4ccccc4)cc3)[C@@H]2C1	-0.96
CCC(=O)N1CC(=O)N2[C@H](CO)[C@@H](c3ccc(C#CC(C)C)cc3)[C@H]2C1	1
COc1ccccc1S(=O)(=O)N1C[C@@H]2N[C@H](C1)C2c1ccc(-c2ccc(F)cc2)cc1 (stereo partly drawn)	3
COc1cccc(C#Cc2ccc([C@H]3[C@@H](C#N)N(C(=O)c4ccccn4)[C@@H]3CO)cc2)c1	-1.1
CCC(=O)N1[C@H](CO)[C@@H](c2ccccc2)[C@@H]1CN(CC)C(=O)c1ccccc1	-0.019
O=C(Cc1ccccn1)N1CC(=O)N2[C@H](CO)[C@@H](c3ccc(-c4ccc(F)cc4)cc3)[C@H]2C1	3.3
CCN(C[C@H]1N[C@H](CO)[C@@H]1c1ccc(-c2cccc(F)c2)cc1)C(=O)COC	-0.19
C[C@H]1CN([C@@H](C)CO)C(=O)c2cc(NC(=O)C3CC3)ccc2O[C@H]1CN(C)S(=O)(=O)c1ccccc1	0.3
SMILES	IDE exosite inh
O=S(=O)(c1cccs1)N1CCCCN2[C@@H](CO)[C@H](c3ccc(C4=CCCC4)cc3)[C@@H]2C1	4.9
Cn1cnc(S(=O)(=O)N2CCCCN3[C@H](C2)[C@H](c2ccc(-c4ccccc4)cc2)[C@@H]3CO)c1	1.7
Cn1cnc(S(=O)(=O)N2CCCCN3[C@H](C2)[C@@H](c2ccc(-c4cccc(F)c4)cc2)[C@@H]3CO)c1	0.69
O=C(c1cccc(F)c1)N1CC(=O)N2[C@@H](CO)[C@H](c3ccc(C4=CCCC4)cc3)[C@@H]2C1	1.7
COc1ccc(-c2ccc([C@@H]3[C@H]4CN(C(=O)c5cccnc5)CC(=O)N4[C@H]3CO)cc2)cc1	1.7
O=C(NC1CCCCC1)N1CC(=O)N2[C@@H](CO)[C@H](c3ccc(-c4ccccc4)cc3)[C@@H]2C1	-0.88
